These results are taken from paper PMC11006913.

The target in assay [1] is NKX3-2 (Homo sapiens, UniProt P78367 192-278, P234S). Description: PBM; 200 nM protein, PBS. The conditions noted are these: dsDNA, one strand shown.
The target in assay [2] is NKX3-2 (Homo sapiens, UniProt P78367 192-278). The assay can be described thus: PBM; 200 nM protein, PBS. The conditions noted are these: dsDNA, one strand shown.
Sequence of NKX3-2 (Homo sapiens, UniProt P78367 192-278) (P78367 192-278): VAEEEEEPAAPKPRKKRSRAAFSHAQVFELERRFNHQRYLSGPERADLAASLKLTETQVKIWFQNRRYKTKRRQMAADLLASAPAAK

Sequence of NKX3-2 (Homo sapiens, UniProt P78367 192-278, P234S) (P78367 192-278 P234S): as the sequence (P78367 192-278) above, with P43S counted along it

Regarding CGCGGTAC, the binding signal in assay [1] was 10.8 upbm affinity estimate (log intensity, higher = more binding, comparable within an allelic series); in assay [2], 10.8 upbm affinity estimate (log intensity, higher = more binding, comparable within an allelic series).

As for AGAAGAGG, the binding signal in assay [1] is 11.6 upbm affinity estimate (log intensity, higher = more binding, comparable within an allelic series); in assay [2], 11.7 upbm affinity estimate (log intensity, higher = more binding, comparable within an allelic series).

As for CGTTAACG, the binding signal in assay [1] is 10.4 upbm affinity estimate (log intensity, higher = more binding, comparable within an allelic series); in assay [2], 10.5 upbm affinity estimate (log intensity, higher = more binding, comparable within an allelic series).

Consider AACCAGCC, for which the binding signal was 10.4 upbm affinity estimate (log intensity, higher = more binding, comparable within an allelic series) in assay [1] and 10.4 upbm affinity estimate (log intensity, higher = more binding, comparable within an allelic series) in assay [2].

Regarding AGACCACT, the binding signal in assay [1] was 12 upbm affinity estimate (log intensity, higher = more binding, comparable within an allelic series); in assay [2] it was 12.1 upbm affinity estimate (log intensity, higher = more binding, comparable within an allelic series).

Take CACGGGCA: the binding signal in assay [1] was 10.5 upbm affinity estimate (log intensity, higher = more binding, comparable within an allelic series); in assay [2], 10.6 upbm affinity estimate (log intensity, higher = more binding, comparable within an allelic series).

On to CCACTCAG, for which the binding signal in assay [1] was 12.6 upbm affinity estimate (log intensity, higher = more binding, comparable within an allelic series); in assay [2], 12.7 upbm affinity estimate (log intensity, higher = more binding, comparable within an allelic series).

For CCTCTTAC, the binding signal in assay [1] is 12.1 upbm affinity estimate (log intensity, higher = more binding, comparable within an allelic series); in assay [2] it was 12.2 upbm affinity estimate (log intensity, higher = more binding, comparable within an allelic series).

As to CCCGAATC, the binding signal in assay [1] is 10.4 upbm affinity estimate (log intensity, higher = more binding, comparable within an allelic series); in assay [2], 10.4 upbm affinity estimate (log intensity, higher = more binding, comparable within an allelic series).

On to CGCCAGCC, for which the binding signal was 10.7 upbm affinity estimate (log intensity, higher = more binding, comparable within an allelic series) in assay [1] and 10.6 upbm affinity estimate (log intensity, higher = more binding, comparable within an allelic series) in assay [2].

In the case of AGGAAAAA, the binding signal is 10.5 upbm affinity estimate (log intensity, higher = more binding, comparable within an allelic series) in assay [1] and 10.6 upbm affinity estimate (log intensity, higher = more binding, comparable within an allelic series) in assay [2].

Turning to ATGCCGAC, the binding signal in assay [1] was 10.6 upbm affinity estimate (log intensity, higher = more binding, comparable within an allelic series); in assay [2] it was 10.6 upbm affinity estimate (log intensity, higher = more binding, comparable within an allelic series).

As to GGCGCGCA, the binding signal in assay [1] was 10.6 upbm affinity estimate (log intensity, higher = more binding, comparable within an allelic series); in assay [2] it was 10.6 upbm affinity estimate (log intensity, higher = more binding, comparable within an allelic series).

Turning to CCTGGCCG, the binding signal is 10.5 upbm affinity estimate (log intensity, higher = more binding, comparable within an allelic series) in assay [1] and 10.5 upbm affinity estimate (log intensity, higher = more binding, comparable within an allelic series) in assay [2].

For the sequence ACGGGACG, the binding signal is 10.4 upbm affinity estimate (log intensity, higher = more binding, comparable within an allelic series) in assay [1] and 10.4 upbm affinity estimate (log intensity, higher = more binding, comparable within an allelic series) in assay [2].

In the case of GGTTGAAC, the binding signal is 10.6 upbm affinity estimate (log intensity, higher = more binding, comparable within an allelic series) in assay [1] and 10.6 upbm affinity estimate (log intensity, higher = more binding, comparable within an allelic series) in assay [2].

For CAAGGGTC, the binding signal in assay [1] was 11.7 upbm affinity estimate (log intensity, higher = more binding, comparable within an allelic series); in assay [2], 11.8 upbm affinity estimate (log intensity, higher = more binding, comparable within an allelic series).

In the case of AGAGGGCA, the binding signal in assay [1] is 11.8 upbm affinity estimate (log intensity, higher = more binding, comparable within an allelic series); in assay [2] it was 11.8 upbm affinity estimate (log intensity, higher = more binding, comparable within an allelic series).

AAGTGACG: the binding signal in assay [1] is 11.7 upbm affinity estimate (log intensity, higher = more binding, comparable within an allelic series); in assay [2] it was 11.9 upbm affinity estimate (log intensity, higher = more binding, comparable within an allelic series).

As to AAGTGCCG, the binding signal in assay [1] is 12.5 upbm affinity estimate (log intensity, higher = more binding, comparable within an allelic series); in assay [2], 12.6 upbm affinity estimate (log intensity, higher = more binding, comparable within an allelic series).

Consider AGCCTGGA, for which the binding signal in assay [1] was 10.6 upbm affinity estimate (log intensity, higher = more binding, comparable within an allelic series); in assay [2], 10.6 upbm affinity estimate (log intensity, higher = more binding, comparable within an allelic series).

As to AGGTTGTG, the binding signal in assay [1] is 10.7 upbm affinity estimate (log intensity, higher = more binding, comparable within an allelic series); in assay [2], 10.7 upbm affinity estimate (log intensity, higher = more binding, comparable within an allelic series).

As to CCGCTCAG, the binding signal is 10.6 upbm affinity estimate (log intensity, higher = more binding, comparable within an allelic series) in assay [1] and 10.6 upbm affinity estimate (log intensity, higher = more binding, comparable within an allelic series) in assay [2].

On to AGTGGTCC, for which the binding signal in assay [1] was 11.9 upbm affinity estimate (log intensity, higher = more binding, comparable within an allelic series); in assay [2] it was 11.9 upbm affinity estimate (log intensity, higher = more binding, comparable within an allelic series).

On to CTCTAGAG, for which the binding signal in assay [1] is 10.9 upbm affinity estimate (log intensity, higher = more binding, comparable within an allelic series); in assay [2], 10.9 upbm affinity estimate (log intensity, higher = more binding, comparable within an allelic series).

With CGACGGCC, the binding signal in assay [1] is 10.7 upbm affinity estimate (log intensity, higher = more binding, comparable within an allelic series); in assay [2], 10.6 upbm affinity estimate (log intensity, higher = more binding, comparable within an allelic series).

On to CAGGGAAG, for which the binding signal in assay [1] is 10.5 upbm affinity estimate (log intensity, higher = more binding, comparable within an allelic series); in assay [2] it was 10.5 upbm affinity estimate (log intensity, higher = more binding, comparable within an allelic series).

Consider GGACCCGA, for which the binding signal in assay [1] is 10.6 upbm affinity estimate (log intensity, higher = more binding, comparable within an allelic series); in assay [2], 10.6 upbm affinity estimate (log intensity, higher = more binding, comparable within an allelic series).

With CCGCGGCA, the binding signal in assay [1] was 10.5 upbm affinity estimate (log intensity, higher = more binding, comparable within an allelic series); in assay [2], 10.5 upbm affinity estimate (log intensity, higher = more binding, comparable within an allelic series).

For the sequence GACGGGAC, the binding signal is 10.5 upbm affinity estimate (log intensity, higher = more binding, comparable within an allelic series) in assay [1] and 10.5 upbm affinity estimate (log intensity, higher = more binding, comparable within an allelic series) in assay [2].
